# Measured values: PubChem BioAssay (NCATS)
# Inconclusive results are not listed. A call without a number means that no potency is given here. Active and inactive are the calls of the source. Unless noted, calls follow the shape of the full dose curve.
# What was measured:
# [1] = qHTS for Inhibitors of the Functional Ribonucleoprotein Complex (vRNP) of Lassa (LASV) Arenavirus: LASV Primary Screen - GLuc reporter signal (AID 1347082; calls by dose curve; tested in HEK293 reporter line; also: nearly all actives have a fitted effect of over 60% in size)
# [2] = molecular target: Nucleoprotein (Lymphocytic choriomeningitis virus (strain Armstrong)) (UniProt P09992); assay: qHTS for Inhibitors of the Functional Ribonucleoprotein Complex (vRNP) of Lymphocytic Choriomeningitis Arenaviruses (LCMV): LCMV Primary Screen - GLuc reporter signal (AID 1347086); also: nearly all actives have a fitted effect of over 70% in size
# Nucleoprotein (Lymphocytic choriomeningitis virus (strain Armstrong)), sequence (P09992 whole entry, looked up): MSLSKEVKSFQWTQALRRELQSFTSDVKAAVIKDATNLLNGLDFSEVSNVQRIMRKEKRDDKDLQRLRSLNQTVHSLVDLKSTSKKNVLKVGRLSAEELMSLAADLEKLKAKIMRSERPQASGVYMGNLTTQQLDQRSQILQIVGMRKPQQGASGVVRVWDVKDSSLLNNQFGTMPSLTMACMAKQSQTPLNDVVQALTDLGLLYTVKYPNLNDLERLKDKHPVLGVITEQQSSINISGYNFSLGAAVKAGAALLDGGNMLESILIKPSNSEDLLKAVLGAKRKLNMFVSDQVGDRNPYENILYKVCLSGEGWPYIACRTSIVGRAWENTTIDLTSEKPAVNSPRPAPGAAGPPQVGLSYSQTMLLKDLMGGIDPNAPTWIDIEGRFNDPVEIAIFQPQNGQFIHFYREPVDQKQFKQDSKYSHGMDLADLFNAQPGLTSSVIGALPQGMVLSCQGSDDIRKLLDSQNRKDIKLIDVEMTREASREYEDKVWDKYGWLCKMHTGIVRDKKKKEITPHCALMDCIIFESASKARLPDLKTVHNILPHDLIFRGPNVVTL
# [3] = Primary qHTS to identify inhibitors of SARS-CoV-2 cell entry (AID 1645846); conditions: activity change, negative = inhibition: at 57.1 µM (top of the series) unless noted; also: nearly all actives have a fitted effect of over 45% in size
# Procedure, shortened: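 Entry measured by luciferase signal 48 h after adding SARS-CoV-2-S pseudotyped MLV particles to HEK293-ACE2 cells preincubated 1 h with compounds. Normalisation: bald particles and spike particles.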
# [4] = tested on: CRL-7250; assay: qHTS assay to identify novel small-molecules to repurpose for Merkel cell carcinoma treatment (AID 1296009; active = well fitted inhibition curve with a large enough effect; also: nearly all actives have a fitted effect of over 60% in size); conditions: MCC and control cell lines, CellTiter-Glo viability, 72 h; series mostly up to 92 µM
# Procedure, shortened: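 After compound transfer in DMSO, plates were kept 72 hr at 37 degree celsius. Luminescent ATP signal from CellTiter-Glo served as viability measure, normalized against DMSO and no-cell controls.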
# [5] = qHTS for Inhibitors of the Functional Ribonucleoprotein Complex (vRNP) of Lymphocytic Choriomeningitis Arenaviruses (LCMV): Viability assay - alamar blue signal for LCMV Primary Screen (AID 1347085; calls by dose curve; tested in HEK293 reporter line; also: potency is read from the fitted curve at half-maximal effect; nearly all actives have a fitted effect of over 80% in size)
# [6] = Cytotoxicity counterscreen for inhibitors of SARS-CoV-2 cell entry (AID 1645845); also: nearly all actives have a fitted effect of over 50% in size
# Procedure, shortened: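 48 h compound treatment (after 1 h preincubation), HEK293-ACE2 cells, 37 C/5% CO2; ATP luminescence endpoint; normalized to cell wells and media blanks.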
# [7] = qHTS for Inhibitors of the Functional Ribonucleoprotein Complex (vRNP) of Lassa (LASV) Arenavirus: Viability assay - alamar blue signal for LASV Primary Screen (AID 1347083; calls by dose curve; tested in HEK293 reporter line; also: nearly all actives have a fitted effect of over 80% in size; also: potency is read from the fitted curve at half-maximal effect)
# [8] = Confirmatory qHTS to identify inhibitors of SARS-CoV-2 cell entry (AID 1645844); also: potency is read from the fitted curve at half-maximal effect; nearly all actives have a fitted effect of over 45% in size
# Procedure, shortened: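 Luminescence from a luciferase reporter, read 48 hr after pseudotyped-particle addition, gives entry signal, normalised to spike-bearing PP wells and bald PP lacking fusion protein wells. Cells are Expi293F stably expressing human ACE2, compound-pretreated 1 hr.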
# [9] = VSVG counterscreen qHTS to identify inhibitors of SARS-CoV-2 cell entry (AID 1645847); also: potency is read from the fitted curve at half-maximal effect; nearly all actives have a fitted effect of over 65% in size
# Procedure, shortened: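 Luminescence read after 48 h infection at 37 C with VSV-G-pseudotyped MLV particles, following 1 h compound exposure of Expi293F cells stably expressing human ACE2; scaled between bald particle and VSV-G particle wells.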
compound,measurement,setting,value
CCCCOc1ccc(C(=O)Nc2ccc(F)cc2F)cc1,Potency,[1],inactive
same,Potency,[2],inactive
same,Potency,[3],inactive
same,Potency,[4],inactive
COC(=O)[C@H](CCCN=C(N)N)NS(=O)(=O)c1ccc(C)cc1,Potency,[1],inactive
same,Potency,[5],17.2 µM (active)
same,Potency,[6],inactive
same,Potency,[4],inactive
C[C@](Cc1c[nH]c2ccccc12)(NC(=O)OC1C2CC3CC(C2)CC1C3)C(=O)NC[C@H](NC(=O)CCC(=O)O)c1ccccc1 (some centres undefined),Potency,[1],inactive
same,Potency,[2],inactive
same,Potency,[6],inactive
same,Potency,[3],inactive
same,Potency,[4],inactive
COc1ccc2c(c1)c(C1=C(c3c[nH]c4ccccc34)C(=O)NC1=O)cn2CCCN(C)C,Potency,[7],0.485 µM (active)
same,Potency,[4],inactive
CC1(C)Cc2c(sc(NC(=S)NC(=O)c3ccccc3)c2C(=O)O)CO1,Potency,[7],21.7 µM (active)
same,Potency,[5],38.5 µM (active)
same,Potency,[4],inactive
Nc1ncnc2c1c(-c1cccc(OCc3ccccc3)c1)cn2C1CC(CN2CCC2)C1 (centres undefined),Potency,[1],inactive
same,Potency,[7],inactive
same,Potency,[2],inactive
same,Potency,[6],inactive
same,Potency,[4],inactive
Cc1c(NC(=O)c2ccc(C(C)(C)C)cc2)cccc1-c1cn(C)c(=O)c(Nc2ccc(C(=O)N3CCOCC3)cc2)n1,Potency,[1],inactive
same,Potency,[7],inactive
same,Potency,[2],inactive
same,Potency,[6],inactive
same,Potency,[3],inactive
same,Potency,[4],inactive
NC1=N[C@@]2(c3cc(NC(=O)c4ccc(F)cn4)ccc3F)COC[C@@H]2CS1,Potency,[7],17.2 µM (active)
same,Potency,[5],19.3 µM (active)
same,Potency,[4],inactive
Nc1nc(=O)n([C@H]2C[C@H](O)[C@@H](CO)O2)cc1F,Potency,[7],0.769 µM (active)
same,Potency,[5],1.93 µM (active)
same,Potency,[8],10.8 nM (active)
same,Potency,[6],inactive
same,"activity change, negative = inhibition",[3],-95.3%
same,Potency,[9],13.6 nM (active)
same,Potency,[4],inactive
